# The full list was thinned out, with hits kept by preference.
# KDM5B inhibitor = Primary screen for KDM5B Histone Demethylases FDH-coupled qHTS; Lysine-specific demethylase 5B (Homo sapiens), Q9UGL1; Potency, µM (titrated, usually from 57.7 µM), hits mostly inhibitors; KDM5B demethylase, FDH-coupled NADH fluorescence (FDH is formaldehyde dehydrogenase); 2.6% of 220,000 active; active = well fitted inhibition curve with a large enough effect; also: 0% is about no effect; nearly all actives have a fitted effect of over 70% in size
#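 Coupled FDH/NAD⁺ fluorescence readout. KDM5BΔAP 200 nM final; compound titration, 10 min RT preincubation; substrate mix 12.5 µM H3K4me3, 25 µM 2-OG, 50 µM Fe(II), 100 µM ascorbate, 0.25 mM NAD⁺, 0.25 U/mL FDH; ΔRFU over 30 min.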
# * marks the source's active call; other numbers are inactive results; i = inactive. Potency is read from the fitted curve at half-maximal effect.
SMILES,KDM5B inhibitor
CCOC(=O)C1CCN(C(=O)c2cnn(-c3ccc(F)cc3)c2-n2cccc2)CC1,i
COc1ccccc1CNC(=O)C1CCN(C(=O)c2ncn3c2COC(c2ccc(F)cc2)C3)CC1 (centres undefined),i
COc1cccc([S+](=O)([O-])N2CCCC3(COc4ccccc4C(=O)N3)C2)c1 (centres undefined),25µM*
Cc1ccc(OCCNc2ccc(Cl)cc2)cc1,i
Brc1ccc(-c2nc(-c3ccccc3)no2)cc1,i
O=C(NCc1ccccc1Cl)c1cc2n(n1)CC(c1ccc(Cl)cc1)OC2 (centres undefined),i
COc1ccc(OCC2(C)COc3ccc(C(=O)NCc4ccco4)cc3N2)cc1 (centres undefined),18µM*
COC[C@@H]1CN(C(=O)c2ccc(OC)cc2C)C[C@H]1c1ccncc1,i
CN(C)C[C@@H]1CN(c2ccccn2)C[C@H]1NC(=O)NC(C)(C)C,32µM*
CCOC(=O)C1(Cc2cccc(OC)c2)CCCN(C(=O)c2ccc(OC)o2)C1 (centres undefined),i
COC(=O)c1ccccc1NC(=O)c1nn(C2CCS(=O)(=O)C2)c2c1CCCC2 (centres undefined),i
O=C(N[C@@H]1CCOC[C@H]1OCCO)c1cccc(-c2ccco2)c1,28µM*
Cn1cc(Cl)cc1C(=O)N[C@H](C1CCNCC1)C1CC(O)C1 (some centres undefined),i
CC(=O)Nc1ccccc1-c1nccc2c(=O)cc(N(C)C3CCOCC3)oc12,35µM*
CC(C)NC(=O)[C@@H]1C[C@@H](NC(=O)c2ccon2)CN1Cc1cccnc1N,i
COc1ccccc1-c1cnc(Nc2cccnc2OC)c2c1CCO2,35µM*
CCCNC(=O)C1Cc2cc(S(=O)(=O)N3CCCCCC3)ccc2N1C(C)=O (centres undefined),i
CCc1cccc(NC(=O)Cn2ccn3nc(-c4ccc(OC)c(OC)c4)cc3c2=O)c1,i
CC1(C)Cc2c(cnn2-c2cccc(F)c2)C(NC(=O)c2csnn2)C1 (centres undefined),i
Cc1ccc(CNC(=O)C2CCCCC(=O)N2C)cc1 (centres undefined),i
CN(Cc1ccccc1)Cc1cn([C@H]2CO[C@H]3[C@@H]2OC[C@@H]3NS(=O)(=O)c2cccs2)nn1,i
Cc1ccc(NC(=O)N2CCCC(c3noc(COc4ccccc4)n3)C2)c(C)c1 (centres undefined),i
COc1cccc(NC(=O)c2ccc(-c3nnc4ccc(NC(=O)C5CCC5)cn34)cc2)c1,25µM*
COc1ccccc1-c1onc(C)c1C(=O)NCc1cccc(C)c1,i
COc1cccc(CNc2ncncc2-c2nc(-c3ccccc3)no2)c1,i
SMILES,KDM5B inhibitor
COc1cccc(-c2cc3c(=O)n(CCNC(=O)c4ccc(F)cc4)ccn3n2)c1,28µM*
C=CCSc1nc(=O)n2ccc(C)cc2n1,i
Cc1noc(-c2cn(C3CCCN(C(=O)c4ccc(F)c(Cl)c4)C3)nn2)n1 (centres undefined),i
Cc1cccc2nc(C(=O)N3CCCC(c4[nH]ncc4-c4ccccc4)C3)cn12 (centres undefined),i
CN(C)C[C@@H]1CN(c2ccncn2)C[C@H]1NC(=O)C1CC=CCC1 (some centres undefined),i
COc1cc2c(cc1OC)C(CNC(=O)CC(C)C)N(C(=O)Nc1cccc(C)c1)CC2 (centres undefined),i
O=c1c(/C=N/O)coc2ccccc12,i
COC(=O)c1ccc(COC(=O)c2ccc(O)cc2)o1,i
COc1ccc(F)cc1-c1ccc(C(=O)O)cc1,100µM*
O=C(c1ccc2c(c1)OCO2)N1CCC2(CC1)CC(O)CCO2 (centres undefined),i
O=C(O)CCn1ncc2cc(OCC3CCN(C(=O)COc4ccccc4)CC3)ccc21,i
COCCn1c(C)cnc1CC1CCN(C(C)=O)CC1,i
CCOc1ccc(NC(=O)Cc2c[nH]c3ccccc23)cc1,i
COCCCNc1nc2c([S+](=O)([O-])c3cc(OC)ccc3OC)nnn2c2ccccc12,79µM*
C#CCNC(=O)c1nc(-c2ccc(F)cc2)c2ccccn12,i
COc1nc2ccccc2nc1N1CCC(C(=O)NCc2ccc(Cl)cc2)CC1,i
O=C(CN1C(=O)NC2(CCOCC2)C1=O)Nc1ccc(Br)cc1,i
O=C(Cn1cccc1-c1nc(-c2ccccc2)no1)NCCc1ccc(Cl)cc1,i
COCCCNC(=O)Cn1ccc2ccc(Cl)cc21,i
O=C(NCc1cccnc1)[C@@H]1C[C@H](c2ccc(F)cc2)N(Cc2ccccc2Cl)C1,i
O=C(CSc1nc(-c2ccccc2)no1)N1CCN(c2ccccc2)CC1,i
COc1ccc([C@@H](NC(=O)c2ccc3nccn3c2)C2CC(O)C2)cn1 (some centres undefined),20µM*
O=C(CN1C(=O)NC2(CCCCC2)C1=O)Nc1ccc2c(c1)OCCO2,i
COC(=O)c1ccccc1NS(=O)(=O)c1c(C)cc(C)cc1C,i
Cc1cnc(C(=O)N[C@@H]2CCC[C@@H]2C(=O)NCc2cccc(F)c2)cn1,i
SMILES,KDM5B inhibitor
O=C(NCc1ccco1)/C(=C/c1ccc([N+](=O)[O-])cc1)NC(=O)c1ccco1,i
O=C1CC2(CCN(Cc3ccc(C(F)(F)F)cc3)CC2)Oc2ccccc2N1,i
CC(C(=O)Nc1ccc(F)c(F)c1)N1CCC(C(=O)NCc2ccccc2)CC1 (centres undefined),i
CCOc1ccc(CCNC(=O)CCn2c(=O)c3cccn3c3ccc(F)cc32)cc1,i
Cc1noc(C)c1-c1cc2c(cc(-c3ccccc3)n2C)c(N(C)C)n1,i
CCn1c(=O)cc(SCC(=O)NCCc2cc(OC)ccc2OC)c2ccccc21,i
Cc1ccc(-c2cc3c(=O)n(CC(O)c4ccc(C)c(C)c4)ccn3n2)c(C)c1 (centres undefined),35µM*
O=C(NC1CCN(c2cc(-c3ccccc3)[nH]n2)C1)c1ccc(Br)cc1 (centres undefined),i
O=C(CC(c1ccccc1)c1ccc(Cl)cc1)N1CCC(CO)CC1 (centres undefined),i
COc1ncccc1-c1cc2c(ccn2C(C)C)c(C(=O)NCc2c(C)cc(C)[nH]c2=O)n1,i
COc1cccc(Nc2nccc3c(=O)cc(-c4ccccn4)oc23)c1,i
O=C(CCn1c(=O)c2cccn2c2cccnc21)N1CCN(c2ccc(F)cc2)CC1,i
COc1ccc(CCC(=O)NCc2nnc3c(-c4nc(C5CC5)no4)cccn23)cc1,i
Cc1c(C)n(Cc2ccccn2)c2ncnc(NCc3ccccn3)c12,i
CC(C)CCC(=O)N1CCCC(CN2CCN(c3ccccn3)CC2)C1 (centres undefined),i
CC(=O)Nc1ccc(NC(=O)Cn2cccc2-c2nc(-c3ccc(F)cc3)no2)cc1,i
COc1ccc2cc(C(=O)N3CCN4CCS(=O)(=O)N(C5CC5)C(=O)C4C3)[nH]c2c1 (centres undefined),i
CCN(CC)S(=O)(=O)c1nnc(NC(=O)c2ccccc2Cl)s1,i
O=C1NC2(CCN(Cc3ccc(F)cc3)CC2)COc2ccccc21,i
O=C(N[C@H]1CCN2C(=O)c3cc(-c4cccc(C(F)(F)F)c4)ccc3NC(=O)[C@H]12)c1cnccn1,i
COc1ccccc1N1CCCc2ncc(C(=O)Nc3ccccc3C)cc21,i
O=C(CCC1CCCC1)NCc1nnc2c(-c3nc(C4CC4)no3)cccn12,11µM*

# Screening data: PubChem BioAssay, National Center for Advancing Translational Sciences (NCATS)
